Records with an inconclusive call do not appear. Activity calls are given as the source filed them. Calls come from the whole dose curve; as a rule, active = well fitted inhibition curve with a large enough effect; inconclusive = small, poorly fitted or top-dose-only effect; inactive = no such curve, though single readings can be large or run the other way.
Potency is the fitted concentration of half-maximal effect.

The experiment addresses Luciferin 4-monooxygenase (Photinus pyralis) (UniProt P08659). Nature of the experiment: Confirmatory firefly luciferase (FLuc) qHTS assay for identification of artifact compounds.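 For activity change, negative = inhibition: 0% = DMSO and -100% = no enzyme control.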 The conditions noted are these: purified FLuc enzyme, luminescence, 5 min; series mostly up to 38.9 µM; activity change, negative = inhibition: at the top concentration. The method, boiled down: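 Compounds mixed 15 min with 10 uM luciferin/10 uM ATP, then 10 nM firefly luciferase added for 5 min at pH 7.6. Luminescence percent inhibition, scaled to no-enzyme and DMSO controls, fitted to Hill equation.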
Take `[O][C@H]1[C@@H](O)[C@@H](CO)O[C@@H](O[C@@H]2[C@@H]3OC[C@H]2O[C@H](O[C@@H]2[C@@H](O)[C@H](C[C@@H]4[C@@H]5OC[C@H]4O[CH][C@@H]5O)O[C@H](CO)[C@@H]2OS(=O)(=O)O)[C@@H]3OS(=O)(=O)O)[C@@H]1O`: the “activity change, negative = inhibition” value was -2.24% (inactive).
Turning to `COc1ccc(NC(=O)Cc2noc3ccc(C)cc23)cc1Cl`, the “activity change, negative = inhibition” value is -5.66% (inactive).
For `CCOC(=O)c1c(C)[nH]c(C)c1S(=O)(=O)N1CCC(C(=O)NCc2ccc(OC)cc2)CC1`, the “activity change, negative = inhibition” value was 3.5% (inactive).
Regarding `Cc1c(C(=O)N(C)C)sc2c1c(=O)n(-c1ccc(Cl)cc1)c(=O)n2Cc1ccccc1F`, the “activity change, negative = inhibition” value is -4.76% (inactive).
In the case of `Cc1cc(Cl)ccc1NC(=O)c1cc2ccccn2n1`, the Potency was 8.64 µM (active).
With `Cc1ccc(Nc2c(-c3ccc(C)cc3)nc3c(C)cccn23)cc1`, the “activity change, negative = inhibition” value is -2.92% (inactive).
Same read-out and setting: the same measure for `Cc1ccc(-c2nc(S(=O)(=O)c3ccc(Cl)cc3)c(N3CCCCC3)o2)cc1`: 2.47% (inactive); for `CC1OC(OCC2OC(Oc3cc(O)c4c(c3)OC(c3ccc(O)cc3)CC4=O)C(O)C(O)C2O)C(O)C(O)C1O` (stereo not drawn): -4.14% (inactive); for `CCOC(=O)c1ccc(N2C(=O)c3n[nH]c(-c4ccco4)c3C2c2ccc(C)cc2)cc1` (stereo not drawn): -2.41% (inactive).
Turning to `COc1cccc(-c2nnc(Nc3nc4c(OC)cccc4s3)o2)c1`, the “activity change, negative = inhibition” value was -4.56% (inactive).
Take `O=C(Nc1nnc(-c2ccncc2)s1)Nc1cccc2ccccc12`: the “activity change, negative = inhibition” value is 11.8% (inactive).
Turning to `COc1ccc(N2CC(NC(=O)COc3ccccc3)CC2=O)cc1OC` (stereo not drawn), the “activity change, negative = inhibition” value was -4.62% (inactive).
With `CO[C@@H]1[C@@H](O[C@@H]2O[C@H](C)[C@@H](O[C@H]3C[C@@](C)(O)[C@@H](OC(=O)CC(C)C)[C@H](C)O3)[C@H](N(C)C)[C@H]2O)[C@@H](CC=O)C[C@@H](C)C(=O)/C=C/C2OC2C[C@@H](C)OC(=O)C[C@H]1OC(C)=O` (stereo partly drawn), the “activity change, negative = inhibition” value is 6.04% (inactive).

The values above are taken from PubChem BioAssay AID1845227 (National Center for Advancing Translational Sciences (NCATS), 2023).
